# Measurements reported in PubChem BioAssay AID1777 (Sanford-Burnham Center for Chemical Genomics, 2009).
# The campaign covered roughly 280,000 compounds. About 50 (0.02%) were called active. The sample holds actives, similar compounds and a random draw of the others, so the mix is not that of the screen. Entries with a potency or affinity are not part of this list. Values without a mark were called inactive. Cut-off read from the data, not from the text of the source: active = activation above about 50% (passing the limit was not always enough); inactive = the rest.
# Target: Kappa-type opioid receptor (Homo sapiens) (UniProt P41145)
# Test: KOR agonists, beta-arrestin recruitment, primary screen, cell-based, luminescence, uHTS (AID 1777)
# Details: at 10 µM, hits give high values
# Kappa-type opioid receptor (Homo sapiens), sequence (P41145 whole entry, looked up): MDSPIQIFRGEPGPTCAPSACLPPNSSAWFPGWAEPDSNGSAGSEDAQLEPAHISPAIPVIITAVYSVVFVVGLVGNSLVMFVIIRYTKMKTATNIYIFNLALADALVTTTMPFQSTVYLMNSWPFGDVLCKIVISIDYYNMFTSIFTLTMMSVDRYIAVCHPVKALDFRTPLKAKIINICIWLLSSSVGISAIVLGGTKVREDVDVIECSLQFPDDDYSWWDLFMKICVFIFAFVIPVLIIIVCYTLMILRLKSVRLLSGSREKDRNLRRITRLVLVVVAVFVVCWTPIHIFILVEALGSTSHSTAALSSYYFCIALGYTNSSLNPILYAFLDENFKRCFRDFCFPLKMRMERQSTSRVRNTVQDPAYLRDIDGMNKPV
row,SMILES,activation
1,CCN(CC)CCNc1nc(C(F)(F)F)nc2c1nnn2Cc1ccccc1,-3.1%
2,Cn1c(=O)oc2cc(S(=O)(=O)N3CCN(c4ccc(F)cc4)CC3)ccc21,-1.1%
3,CCCn1c(-c2cccs2)nc2nc3ccccc3nc21,13.8%
4,Cc1cccc(-n2ccnc2CN2CCN(C(C)C)C(CCO)C2)c1 (centres undefined),8%
5,COc1ccc(CCN2C(=O)CSC2=Nc2ccc(C)cc2C)cc1OC,9.8%
6,CCCn1c(C(CO)Nc2nc(-c3cccc(Br)c3)cs2)nc2ccccc21 (centres undefined),2.4%
7,COc1ccc(C)cc1NC(=O)CSc1nnc(-c2ccccn2)n1Cc1ccco1,1.2%
8,CCC(c1nnnn1C1CCCC1)N(Cc1cccs1)Cc1cc2cc(C)ccc2[nH]c1=O (centres undefined),3.2%
9,CCCNC(=O)NC(=O)CSc1nnc(-c2ccncc2)n1CC,-1.1%
10,O=C(c1ccccc1Cl)N(Cc1ccc(Br)cc1)N1C(=O)CCCC1=O,-1%
11,Cc1cccc(C)c1NC(=O)C1(N(Cc2ccco2)C(=O)Cn2nnnc2N)CCCCC1,-0.3%
12,COC(=O)CN1C(=O)[C@H]2[C@@H](c3ccc(C)o3)N3C(=O)CN(CCO)C(=O)[C@@]3(Cc3ccccc3)[C@H]2C1=O,5.5%
13,Nc1ccc2nc(SCC(=O)c3ccccc3)sc2c1,-1.7%
14,O=C(Cc1ccccc1)c1c[nH]c(C(=O)NCCCn2ccnc2)c1,1.2%
15,CC[n+]1c(-c2ccc(C)cc2)csc1Nc1c(C)n(C)n(-c2ccccc2)c1=O,-4.9%
16,O=C(N/N=C/c1c[nH]c2ccc(Br)cc12)c1ccccn1,4.6%
17,CCC(C)(C(=O)NC1CCCC1)N(Cc1ccco1)C(=O)c1ccc2c(c1)OCO2 (centres undefined),10.3%
18,Cc1cc(C)c2cc(CN(Cc3ccc4c(c3)OCO4)Cc3nnnn3Cc3ccco3)c(=O)[nH]c2c1,83.5% (active)
19,Clc1ccc(CSc2nnc(-c3cccnc3)n2Cc2ccco2)c(Cl)c1,-2.8%
20,O=C(c1cnccn1)N(Cc1ccco1)C1(C(=O)NC2CCCC2)CCCCC1,-9%

row,SMILES,activation
1,COc1ccc(CN(CC2CCCO2)C(=O)CN2C(=O)C(C)Oc3ccc(C)cc32)cc1OC (centres undefined),50.9%
2,COc1ccccc1CN(Cc1cc2cc(C)ccc2[nH]c1=O)Cc1nnnn1Cc1ccco1,-3.4%
3,Cn1cccc1/C=N/N1CCN(Cc2cccc3ccccc23)CC1,3%
4,CCN1CCc2c(sc(NC(=O)c3cc4ccccc4cc3OC)c2C(N)=O)C1,0.1%
5,Cc1ccc(N2CC(C(=O)N3CCCCCC3)CC2=O)cc1 (centres undefined),1.5%
6,CS(=O)(=O)c1ccc(NCC2CCCO2)c([N+](=O)[O-])c1 (centres undefined),-3.6%
7,Cc1cccc(C(=O)Nc2cccc(C(=O)N/N=C/c3ccc4c(c3)OCO4)c2)c1,-5.3%
8,CCOC(=O)Cn1cnc2c(nnn2-c2ccccc2)c1=O,-1%
9,CCC(C)(C(=O)NC1CCCC1)N(Cc1cccs1)C(=O)Cc1cccs1 (centres undefined),-0.9%
10,CCC(C)(C(=O)NC1CCCCC1)N(Cc1ccco1)C(=O)CNC(=O)c1ccccc1 (centres undefined),1.6%
11,COc1ccc(S(=O)(=O)N2CCCC(C(=O)NC3CCCC3)C2)cc1OC (centres undefined),-2.8%
12,Cc1cc(N/C(=N/S(=O)(=O)c2cc(F)ccc2F)c2ccccc2)n(-c2ccccc2)n1,-1.3%
13,COc1ccc2cc(CN(CC3COCCO3)S(=O)(=O)c3c(C)cc(C)cc3C)c(=O)[nH]c2c1 (centres undefined),-0.5%
14,Cn1c(=O)c2c([nH]c(OCc3ccc(Cl)cc3Cl)[n+]2Cc2ccc(F)cc2)n(C)c1=O,6.8%
15,CCC(C)(C(=O)NC1CCCCC1)N(Cc1cccs1)C(=O)c1ccc(=O)[nH]c1 (centres undefined),-6.4%
16,CC(=O)Nc1ccc(NC(=O)C(C)Sc2n[nH]c(=O)n2Cc2ccccc2)cc1 (centres undefined),-2.2%
17,COc1ccc2nc(NC(=O)CCNS(=O)(=O)c3ccc4c(c3)oc(=O)n4C)sc2c1,-3.3%
18,C(=C\c1ccccc1)/CNCC1CCCO1 (centres undefined),2%
19,O=C(CSc1nc2ccc([N+](=O)[O-])cc2s1)c1ccc2ccccc2c1,57.8% (active)
20,Clc1ccccc1CSc1nnc(-c2ccccn2)n1Cc1ccco1,31.6%

row,SMILES,activation
1,COc1ccc(N2CCN(S(=O)(=O)CCNC(=O)COc3ccccc3OC)CC2)cc1,-4.1%
2,CC(CNC(=O)c1ccc2c(c1)OCO2)c1ccc([N+](=O)[O-])cc1 (centres undefined),-4.6%
3,O=C(NCc1ccccc1)c1ccc(N2C(=O)C3CCCCC3C2=O)cc1 (centres undefined),-2.4%
4,C=CCn1c(-c2cccs2)nc2nc3ccccc3nc21,-4.6%
5,Cc1ccc2[nH]c(=O)c(CN(C)C(=O)c3ccccn3)cc2c1,-3.6%
6,O=C(c1ccc(Cl)cc1)N(Cc1ccc(Br)cc1)N1C(=O)CCC1=O,1.3%
7,CC(=O)c1sc(N/N=C\c2ccc(Br)cc2)nc1C,3.5%
8,Cc1ccc(S(=O)(=O)N2CCN(CC(=O)N/N=C/C=C/c3ccccc3)CC2)cc1,0.3%
9,CCn1c(=O)c(-c2cc(=O)[nH][nH]2)c(O)c2ccccc21,2.3%
10,Cc1ccc2c(CC(=O)NCC3COc4ccccc4O3)coc2c1 (centres undefined),-4.2%
11,CNC(=S)N(CCc1c(C)[nH]c2ccc(Cl)cc12)Cc1cccnc1,-1%
12,CCC(C)(C(=O)NC1CCCCC1)N(Cc1ccco1)C(=O)c1ccc2c(c1)OCO2 (centres undefined),1.2%
13,COc1cc(/C=N/Nc2ccc(C(F)(F)F)cn2)cc(OC)c1O,-5%
14,CCCCN(C(=O)c1cc(CC)c(C)s1)c1c(N)n(CC(C)C)c(=O)[nH]c1=O,-0.3%
15,CCC(C)(C(=O)NC1CCCCC1)N(Cc1cccs1)C(=O)Cc1cccs1 (centres undefined),3.8%
16,CC1=CC(C)(C)N(C)C(=O)N1c1ccc(Cl)cc1,7.6%
17,CCCN(Cc1cc2ccc(C)cc2[nH]c1=O)C(=O)c1ccccn1,46.4%
18,COc1ccc(OCC(=O)NNC(=O)C2CCCO2)cc1 (centres undefined),8.8%
19,O=C(c1ccc(=O)[nH]c1)N(Cc1cccs1)C1(C(=O)NC2CCCC2)CCCCC1,5.3%
